# Only some compounds are listed: those with a hit (about 4.5% of all), similar ones and a draw of the others.
# HDAC3 inh = blocks human histone deacetylase 3; O15379; recombinant HDAC3, fluorogenic peptide/trypsin coupled, fluorescence; inhibition, % at 8.3 µM; hit rate 0.15% among 320,000; AID 2718; in the data active = inhibition above about 26%, passing the limit was not always enough; inconclusive = no clear call, values can overlap the other calls
# Rtt109 HAT inh = blocks Candida albicans Rtt109/Vps75 acetyltransferase activity; inhibition, % at 34.9 µM; AID 540336; hit rate 0.16% among 330,000; purified Rtt109/Vps75, ThioGlo CoA-SH fluorescence, 4 h; Q5AAJ8;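 active = inhibition of at least 50% in every replicate; inconclusive = best replicate reaches 50% inhibition but some replicates fall short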
# Target sequence (Q5AAJ8 whole entry, looked up): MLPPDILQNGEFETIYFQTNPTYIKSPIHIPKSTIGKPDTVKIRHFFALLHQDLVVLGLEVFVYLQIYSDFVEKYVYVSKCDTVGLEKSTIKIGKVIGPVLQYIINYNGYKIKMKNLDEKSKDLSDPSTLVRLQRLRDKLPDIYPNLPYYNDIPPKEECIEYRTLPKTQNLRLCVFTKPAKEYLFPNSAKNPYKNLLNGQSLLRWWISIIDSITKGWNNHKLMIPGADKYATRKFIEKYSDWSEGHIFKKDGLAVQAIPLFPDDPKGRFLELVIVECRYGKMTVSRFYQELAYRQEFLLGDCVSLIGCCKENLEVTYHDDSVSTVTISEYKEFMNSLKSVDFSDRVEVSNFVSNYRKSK
# ALR H2O2 inh = inhibitors of human sulfhydryl oxidase ALR | P55789 | purified ALR, DTT oxidation, H2O2 HRP-luminol luminescence | inhibition, % (no concentration beside the values) | hit rate 3.8% among 290,000 | AID 485317;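 active = mean replicate inhibition above about 79%, with every replicate also reaching it, limit read from the data; inconclusive = only one of the two criteria met; inactive = mean below limit and not every replicate reaching it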
# Target sequence (P55789 whole entry, looked up): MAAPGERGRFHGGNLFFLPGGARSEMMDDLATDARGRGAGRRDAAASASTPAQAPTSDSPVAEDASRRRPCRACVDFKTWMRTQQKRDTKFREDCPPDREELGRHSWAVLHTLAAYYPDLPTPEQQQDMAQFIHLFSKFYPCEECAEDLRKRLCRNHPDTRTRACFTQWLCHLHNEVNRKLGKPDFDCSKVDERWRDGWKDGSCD
# Rce1 inhib = inhibitors of yeast Ras-converting enzyme. yeast membranes, quenched prenylated peptide cleavage fluorescence. calls only. hit rate 0.27% among 290,000;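 active = fall in fluorescence gain of 50% or more versus controls, with final raw signal at or below 3038400; inconclusive = same 50% fall but final raw signal above 3038400; inactive = fall in fluorescence gain under 50%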;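 also: plate controls were neutral control wells for no effect and wells lacking membranes for full effect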
# GRK2 inh = blocks RNA aptamer binding to human GRK2 | bead flow cytometry, FAM-aptamer displacement from GRK2 | inhibition of aptamer binding, % at 10 µM | hit rate 0.59% among 330,000;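 active = inhibition of aptamer binding above 40%, roughly 3 SD of noise, on plates passing a quality check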;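 also: median bead fluorescence of bound FAM aptamer so fluorescent compounds give negative values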
# Efflux pump inh = antifungal efflux pump inhibition, Nile Red retention | S. cerevisiae Candida pump triplex | inhibition, % at 10 µM | hit rate 0.44% among 330,000;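 active = plate passing quality check with inhibition over a set limit, or well fluorescence over plate mean plus 4 SD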;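 also: Nile Red retained in pooled yeast measured as flow cytometry median fluorescence; 0% = buffer negative control and 100% = Enniatin B positive control; higher means more Nile Red kept so more efflux inhibition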
# Yeast cmpd fluor = flagged as fluorescent in efflux inhibitor counter-screen; fluorescence ratio to DMSO, % at 10 µM; S. cerevisiae AD/pABC3, compound fluorescence, flow cytometry; shares compounds with Efflux pump inh; hit rate 4% among 1,700;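 active = fluorescence ratio to DMSO above its plate's cutoff, the plate mean ratio plus 5 SD, cut at about 210% in these data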;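 also: unstained yeast with no Nile Red so the signal is compound autofluorescence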
# CaMdr1 efflux inh = blocks the Candida albicans Mdr1 efflux pump in yeast. shares compounds with Efflux pump inh. S. cerevisiae AD/CaMDR1, Nile Red efflux, flow cytometry. inhibition, % at 10 µM. hit rate 1% among 1,700. AID 588518; in the data active = inhibition above about 26%;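 also: 0% = DMSO vehicle and 100% = reference inhibitor; higher means more Nile Red retained so more efflux inhibition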
# Cdr2 pump inh = Candida Cdr2 efflux pump inhibition; shares compounds with Efflux pump inh; S. cerevisiae AD/CaCDR2, Nile Red retention, flow cytometry; Nile Red retention ratio vs DMSO, % at 10 µM; hit rate 4% among 1,700; AID 588520; in the data active = Nile Red retention ratio vs DMSO above about 190%;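 also: higher ratio means more blocking of Cdr2 efflux of the dye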
# CaCdr1 efflux inh = Candida Cdr1 efflux pump inhibition. shares compounds with Efflux pump inh. S. cerevisiae AD/CaCDR1, Nile Red efflux, flow cytometry. inhibition, % at 10 µM. hit rate 1% among 1,700;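 active = inhibition above the screen-wide mean plus twice its standard deviation, cut at about 32% in these data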
# Starred values were filed as active, the others as inactive; i = inactive; ? = inconclusive; . = no result shown; + = active, no number.
SMILES,HDAC3 inh,Rtt109 HAT inh,ALR H2O2 inh,Rce1 inhib,GRK2 inh,Efflux pump inh,Yeast cmpd fluor,CaMdr1 efflux inh,Cdr2 pump inh,CaCdr1 efflux inh
C/C(Cl)=C\Cn1c(N2CCCC2)nc2c1c(=O)n(C)c(=O)n2C,2,-1,39,i,1,0,.,.,.,.
O=C(Cc1cccc(C(F)(F)F)c1)OCN1C(=O)c2ccccc2C1=O,-3,-3,.,i,0,1.3*,101,0,104,0
Cc1ccc(/C=c2\sc3nc(-c4cccs4)nn3c2=O)o1,8,6,99*,i,0,0.5*,110,0,89,0
O=C(CCCN1C(=O)/C(=C/c2ccccc2Cl)SC1=S)NNC(=O)c1ccc(Cl)cc1,-8,2,-6,i,3,0.6*,98,0,100,0
Cc1ccc(-c2nnc(N)s2)cc1,1,-3,-5,i,0,5.5*,113,1,105,0
O=C(Nc1cccc2ccccc12)c1cn(-c2ccccc2)nc1-c1cccs1,-3,11,15,i,0,9.0*,104,0,103,0
O=C1CSC(c2ccccn2)N1c1ccc(Br)cc1 (centres undefined),-2,2,45,i,1,0,.,.,.,.
O=C(Oc1c(-c2ccccc2)c(=O)n2c3c(cccc13)CC2)c1cccc([N+](=O)[O-])c1,-3,1,30,i,0,0.6*,102,0,101,0
COc1ccc2cc(C#N)c(N3CCN(Cc4nnnn4CCC(C)C)CC3)nc2c1,-1,-16,-10,i,3,0.7*,118,0,116,0
CC1CCN(CCCNC(=O)COc2cc(=O)n(C)c3ccccc23)CC1,6,2,-10,i,0,0,.,.,.,.
O=C(Nc1cccc(C(F)(F)F)c1)c1cccnc1,2,25,-1,i,0,0,.,.,.,.
CCOC(=O)Cc1cc(-c2ccc(OC)cc2)nc2ccc3ccccc3c12,-5,-13,-8,i,3,10*,91,0,106,0
Cc1cccc(C(=O)Nc2ccc(S(=O)(=O)Nc3nc(C)cc(C)n3)cc2)c1,2,-3,0,i,1,0,.,.,.,.
CN1C(=O)CCC2(c3ccccc3)CC=C(O)C=C12 (centres undefined),.,-15,.,.,.,.,.,.,.,.
N#CC1=C(S)N(c2ccc(F)cc2)C(c2ccco2)NC1=O (centres undefined),6,-3,.,i,0,0,.,.,.,.
COCCNC(=S)Nc1cc(OC)c(OC)cc1C#N,.,-13,.,i,.,.,.,.,.,.
N#CCC(=O)Nc1ccc(C(=O)OCC(=O)NC2CCCCCC2)cc1,.,-3,.,.,0,0,.,.,.,.
COc1ccc(-c2cc(C(=O)N3CCCC(C(F)(F)F)C3)c3ccccc3n2)cc1OC (centres undefined),.,-18,.,i,2,0.4*,105,0,110,0
O=c1/c(=C/c2ccco2)sc2nc(-c3ccccc3Br)nn12,1,-23,-20,.,0,0,99,0,99,0
C=C1C[C@H](O[C@@H]2O[C@H](CO)[C@@H](O)[C@H](O)[C@H]2O)[C@@H]2[C@H](OC(=O)[C@H]2C)[C@H]2[C@H](C)[C@H](O)C[C@@H]12,-1,-3,-7,.,0,0,.,.,.,.
O=C(Nc1ccncc1Cl)c1ccncc1,-4,-7,2,i,2,0,.,.,.,.
COc1ccc(/C=c2\s/c(=C(/C#N)C(=O)NCc3ccco3)n(-c3ccccc3)c2=O)cc1,-2,-5,32,i,6,0.7*,106,0,107,0
Cc1cc(C)cc(NC(=O)c2cccc(N3C(=O)C4C5C=CC(C5)C4C3=O)c2)c1 (centres undefined),.,9,.,i,.,.,.,.,.,.
CCN(Cc1nc2cc(Cl)ccc2c(=O)[nH]1)C(=O)c1cccc(OCc2c(C)noc2C)c1,-4,-8,-4,.,0,1.6*,95,0,87,0
CCCc1cc(=O)[nH]c(SCC(=O)N2CCN(c3ccccc3)CC2)n1,-4,12,33,i,0,0,.,.,.,.
SMILES,HDAC3 inh,Rtt109 HAT inh,ALR H2O2 inh,Rce1 inhib,GRK2 inh,Efflux pump inh,Yeast cmpd fluor,CaMdr1 efflux inh,Cdr2 pump inh,CaCdr1 efflux inh
O=C(C(Cl)Cl)N1CCN(Cc2ccccc2)CC1,-1,-12,-12,i,0,16*,98,0,89,0
Clc1ccc(CN2CCN(c3ncccn3)CC2)c(Cl)c1,3,-2,6,i,1,0,.,.,.,.
O=C(COc1ccc(Br)cc1)Nc1ccc(C(=O)Nc2ccccc2C(=O)O)cc1,-4,-7,-10,i,3,1.2*,102,0,89,0
CSC1=NCCN1C(=O)Cc1ccc(F)cc1,-8,-2,-3,i,0,0,.,.,.,.
Nc1nonc1-n1nnc(C(=O)N/N=C/c2c(Cl)cccc2Cl)c1CSC1=NCCS1,-3,-7,2,i,0,0,80,0,89,0
NS(=O)(=O)c1cccc(NC(=O)COC(=O)Cc2n[nH]c(=O)c3ccccc23)c1,-3,1,-5,.,5,0,.,.,.,.
COc1cc(C(=O)OCC(=O)NC2CC2)ccc1OCCC(C)C,3,13,-3,.,0,0,.,.,.,.
CCC(CC)NC(=O)Nc1ccccc1C(F)(F)F,4,-1,.,i,1,0,.,.,.,.
COc1ccc(Oc2ccc3c(C(F)(F)F)cc(C(F)(F)F)nc3n2)cc1,3,8,-4,i,0,0,.,.,.,.
O=c1[nH]n(-c2cccc3cccnc23)c(=O)c2ccccc12,-1,1,-8,.,1,0,.,.,.,.
O=C(NC1CCN(Cc2ccc(Cl)cc2)CC1)c1cn(-c2ccccc2)nc1-c1cccnc1,2,12,-24,.,0,0,.,.,.,.
O=C(CCSc1ccccc1)Nc1ccccc1C(=O)N1CCCC1,0,2,0,i,1,9.6*,100,0,102,0
O=C(/C=C/c1ccccc1[N+](=O)[O-])NCCc1ccc(F)cc1,-1,.,0,i,0,0.4*,88,0,184,0
Nc1nonc1-n1nnc(C(=O)N/N=C/c2ccccc2Cl)c1COc1ccc(F)cc1,8,9,-4,i,1,0,76,0,93,0

# Screening results (PubChem BioAssay)
